ATXN2 expr inh = Primary qHTS for Inhibitors of ATXN expression; HEK-293 ATXN2-luciferase reporter, luminescence, 24 h; Potency, µM (highest dose often 57 µM), without a hit: at the highest dose activity change, negative = inhibition, usual class: inhibitors; 360,000 tested, 0.72% active; further: on the % scale 0 is the no-effect control and ±100 the full control effect; nearly all actives have a fitted effect of over 55% in size
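qHTS (up to 57 uM final) was run with 24 h compound exposure of reporter cells at 37 °C. Each well was multiplexed: SteadyGlo luminescence measured ATXN2-luciferase expression after a fluorogenic Gly-Phe-AFC viability readout (25 uM final).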
KB-V1 cytotox = qHTS assay for MDR1-selective chemotherapeutics: Primary screen using the drug-selected MDR subline cells KB-V1; KB-V1 MDR cells viability, CellTiter-Glo, 72 h; Potency, µM (top dose mostly 46.1 µM), actives largely listed as cytotoxic; 400,000 tested, 3.4% active; further: on the % scale 0 is the no-effect control and ±100 the full control effect; nearly all actives have a fitted effect of over 60% in size
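KB-V1 MDR subline cells in DMEM (phenol-red free, 10% FBS) exposed to compounds in qHTS concentration series for 72 h at 37 degrees C. Viability read by CellTiter-Glo luminescence; concentration-effect curves fitted after normalization and correction.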
KB-3-1 tox = qHTS assay for MDR1-selective chemotherapeutics: Primary screen using the parental adenocarcinoma cell KB-3-1; KB-3-1 viability, CellTiter-Glo ATP luminescence, 72 h; Potency, µM (highest dose often 46.1 µM), most hits filed as cytotoxic; 400,000 tested, 1.4% active; further: on the % scale 0 is the no-effect control and ±100 the full control effect; nearly all actives have a fitted effect of over 60% in size
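Cytotoxicity in the drug-sensitive parental line KB-3-1 was scored as loss of CellTiter-Glo luminescence following 72 h incubation with compound. Values come from curve fitting of normalized concentration-response data.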
ATXN viability = Viability Counterscreen for Primary qHTS for Inhibitors of ATXN expression. S2 cells (HEK-293 line with an ATXN2-luciferase reporter) viability, CellTiter-Fluor protease fluorescence, 24 h. Potency, µM (series often up to 56.7 µM), usual class: cytotoxic. 400,000 tested, 0.49% active. AID 651635, 2014; further: nearly all actives have a fitted effect of over 40% in size
HT1080-NT tox = qHTS for induction of synthetic lethality in tumor cells producing 2HG: qHTS for the HT-1080-NT fibrosarcoma cell line. HT-1080-NT fibrosarcoma viability, CellTiter-Glo ATP luminescence, 48 h. Potency, µM (top dose mostly 46.1 µM), for the others: at the highest dose activity, negative = less viability, usual class: cytotoxic. 360,000 tested, 1.6% active. AID 686970, 2013;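 further: NT is the 2HG producing partner of a matched IDH1 knockdown line; 0% = DMSO-treated cells and -100% = media-only wells without cells; nearly all actives have a fitted effect of over 55% in size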
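Viability by CellTiter-Glo luminescence after 48 h compound exposure at 37C of HT-1080-NT cells (750/well, RPMI, 5% FBS). % activity scaled between DMSO wells and medium-only wells, then curve-fitted and categorized by curve class.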
HT1080 IDH1KD tx = qHTS for induction of synthetic lethality in tumor cells producing 2HG: qHTS for the HT-1080-IDH1KD cell line | 360,000 tested, 2% active | Potency, µM (doses to about 46.1 µM), for inactives: top-dose activity, negative = toxicity, hits mostly cytotoxic | HT-1080 IDH1 knockdown viability, ATP luminescence, 48 h;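 further: 0% = DMSO wells and -100% = cell-free medium wells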
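Luminescent ATP read-out (CellTiter-Glo, 10 min at room temperature) after 48 h compound exposure at 37 °C gave viability of IDH1-knockdown HT-1080 cells. Activity was normalised to DMSO and cell-free wells, then fitted as concentration-response curves.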
* = called active by the depositor; i = inactive; ? = inconclusive; / = not tested or not shown; [ ] = remark or other dose. This is a sample that favours compounds with a hit; in the whole collection about 6.2% have one here. The call rests on the fitted dose curve; in most records, active means well fitted curve in the direction sought with a large enough effect; inconclusive means small, poorly fitted or top-dose-only effect, or another doubt; inactive means no such curve, though single readings can be large; an effect the other way counts as inactive or inconclusive. Potency means the concentration at half of the fitted maximal effect.

SMILES | ATXN2 expr inh | KB-V1 cytotox | KB-3-1 tox | ATXN viability | HT1080-NT tox | HT1080 IDH1KD tx
Cc1ccc(Nc2nc(-c3sc(N)nc3C)cs2)cc1 | / | i | i | i | -4% | 0%
COc1ccccc1CNC(=O)c1ccccc1OC | -2% | ? | i | i | 12% | 4%
C(=C\c1ccccc1)/CN1CCN(C(c2nnnn2Cc2ccccc2)C2CC2)CC1 (centres undefined) | -39% | ? | i | ? | 18µM* | ?
CCCCN(CC)S(=O)(=O)c1ccc(C(=O)N(CCCN(C)C)c2nc3cc(C)cc(C)c3s2)cc1 | ? | 26µM* | ? | ? | 21µM* | ?
CC(=NNc1ccc2ccccc2n1)c1ccccc1O | ? | 4.1µM* | i | ? | 3% | 0%
Cc1nc(C(=O)Nc2ccc(Cl)cc2Cl)nn1-c1cc(OC(C)C)c(Cl)cc1Cl | 5% | i | i | i | 11% | 1%
O=C(CCCCCCC(=O)Nc1cccnc1)NO | 348% | / | / | / | / | /
COc1ccccc1N1CCN(C(=O)c2cnn(-c3ccc(C)c(C)c3)c2C2CCN(C(=O)OC(C)(C)C)CC2)CC1 | / | i | 21µM* | / | / | /
Cc1ccc2c(CNCc3ccccc3)cc(=O)oc2c1 | ? | 3.7µM* | 5.2µM* | i | 5.2µM* | 8.2µM*
COC(=O)c1cc2oc(C)cc2n1Cc1cccc(Cl)c1 | 2% | i | i | ? | / | /
COc1ccc(CC(N)c2csc(NC(=O)c3cc(C(C)(C)C)nn3Cc3ccccc3)n2)cc1 (centres undefined) | ? | ? | ? | i | 21µM* | 21µM*
CC(=O)c1cccc(NC(=O)C2Cc3c(-c4ccccc4Oc4ccccc4)ccnc3O2)c1 (centres undefined) | ? | ? | i | ? | ? | ?
O=C(Cc1ccc(Br)cc1)Nc1cccc(-c2cn3c(n2)SCC3)c1 | -12% | 8.2µM* | ? | i | -13% | ?
COc1ccc(N2CCN(C(CNC(=O)C(=O)NCC3CCCO3)c3ccco3)CC2)cc1 (centres undefined) | 1% | 4.1µM* | i | i | 0% | 0%
COc1cccc(-c2cc(=O)c3cc(NC(=O)c4ccccc4)ccc3[nH]2)c1 | -16% | i | 1.6µM* | ? | 3.7µM* | 3.7µM*
CCOc1ccccc1NC(=O)c1ccccc1-c1nc(-c2ccccc2)no1 | -23% | 8.2µM* | ? | i | -8% | -23%
O=C(CCn1cnnn1)Nc1cc(C(F)(F)F)cc(C(F)(F)F)c1 | 0% | ? | ? | i | / | /
Cc1cccc(OCC(=O)Nc2cc(NC(=O)COc3cccc(C)c3C)cc(C(=O)O)c2)c1C | / | i | i | i | -3% | 0%
O=[N+]([O-])c1cc(/C=N/n2c(-c3ccncc3)n[nH]c2=S)ccc1Cl | ? | i | i | ? | -9% | -14%
CCCCCCC[n+]1ccc(/C=C/c2c[nH]c3ccccc23)c2ccccc21 | / | ? | 7.3µM* | / | / | /
O=C(/C=C/c1cccc2ccccc12)c1ccncc1 | ? | 2.6µM* | 2.9µM* | i | ? | ?
Cn1cc(C(=O)NC2CCCCC2)c(=O)c2cc(S(=O)(=O)N3CCCC3)ccc21 | 2% | 9.2µM* | i | i | 0% | 13%
